From PubChem
A selection: hits, their analogues and other compounds. The true share with any hit is near 1.1%.
mIDH1 inhibitor = blocks human mutant IDH1 R132H enzyme | IDH1-R132H enzyme, NADPH consumption, diaphorase/resazurin fluorescence | Potency, µM (highest dose often 76.6 µM), without a hit: at the highest dose activity change, negative = inhibition, most hits filed as inhibitors | 0.093% of 390,000 active | AID 602179; further: nearly all actives have a fitted effect of over 65% in size
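IDH1-R132H (0.5 ug/mL dispensed) in pH 7.5 Tris buffer was preincubated 30 min with compound, then given a substrate mix of 0.016 mM NADPH and 2 mM alpha-KG for 80 min at room temperature; remaining NADPH was read by diaphorase/resazurin fluorescence.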
Eya2 phos inh = blocks the phosphatase activity of human Eya2 | Potency, µM (highest dose often 76.9 µM), for the others: at the highest dose activity, negative = inhibition, actives largely listed as inhibitors | O00167 | 0.006% of 330,000 active | recombinant Eya2, OMFP fluorescence dephosphorylation (OMFP is methylfluorescein phosphate)
Target sequence (O00167 whole entry, looked up): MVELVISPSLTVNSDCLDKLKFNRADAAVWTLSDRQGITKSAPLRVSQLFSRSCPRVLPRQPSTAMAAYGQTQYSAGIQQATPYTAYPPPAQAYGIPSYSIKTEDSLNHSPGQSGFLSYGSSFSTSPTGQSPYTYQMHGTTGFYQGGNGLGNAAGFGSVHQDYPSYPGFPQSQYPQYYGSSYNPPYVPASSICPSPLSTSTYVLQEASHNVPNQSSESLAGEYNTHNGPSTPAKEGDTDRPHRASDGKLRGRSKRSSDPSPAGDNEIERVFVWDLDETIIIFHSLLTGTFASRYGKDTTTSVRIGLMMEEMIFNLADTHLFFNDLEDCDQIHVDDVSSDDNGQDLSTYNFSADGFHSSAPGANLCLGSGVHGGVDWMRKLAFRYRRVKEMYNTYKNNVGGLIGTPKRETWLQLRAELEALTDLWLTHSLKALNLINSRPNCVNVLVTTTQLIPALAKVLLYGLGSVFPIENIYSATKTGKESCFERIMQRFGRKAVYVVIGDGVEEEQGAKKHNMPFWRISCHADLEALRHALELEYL
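Eya2 protein (added as 0.2 uM solution) was preincubated with compound for 10 min at ambient temperature in 50 mM HEPES pH 7.5, 50 mM NaCl, 5 uM MgCl2, 0.05% BSA, 1 mM DTT. OMFP (added at 50 uM) then reacted 10 min; fluorescence read at 485/525 nm.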
rTrxR1 inhibitor = rat TrxR1 inhibition | recombinant rTrxR1, NADPH fluorescence consumption, selenite substrate | Potency, µM (top dose mostly 114 µM), inactives show at the top dose activity change, negative = inhibition, actives largely listed as inhibitors | 1% of 390,000 active | AID 588453; further: nearly all actives have a fitted effect of over 65% in size
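Rat TrxR1 (90 nM in the dispensed reagent) was pre-reduced with 400 uM NADPH for 5 min at room temperature, then incubated with compound for 15 min. After 400 uM selenite was added, NADPH fluorescence (Ex 340/Em 450 nm) was followed for 8 min.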
TrxR1 substrate = rat thioredoxin reductase 1 substrate activity. AID 588456. purified TrxR1 substrate turnover, NADPH consumption readout. Potency, µM (top dose mostly 114 µM), for inactives: at the highest dose activity change, negative = substrate turnover. 0.01% of 390,000 active. O89049; further: nearly all actives have a fitted effect of over 50% in size
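Rat TrxR1, dispensed at 90 nM, was prereduced with 400 uM NADPH (final) for 5 min at ~22 deg C, then incubated with compound 15 min before 400 uM selenite. A first-read NADPH fluorescence drop versus no-compound background flagged substrates.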
RGS4 inhibitor = inhibitors of human regulator of G protein signaling 4; P49798; Transcreener GDP fluorescence polarization, RGS4-accelerated GTP hydrolysis; Potency, µM (top dose mostly 114 µM), for inactives: at the highest dose activity change, negative = inhibition, usual class: inhibitors; 0.039% of 390,000 active; further: nearly all actives have a fitted effect of over 75% in size
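MLSMR compounds (23 nl, pin-transferred) preincubated 10 min at room temperature with a 500nM (2x) first reagent, then RGS4 at 900nM (2x) plus Transcreener GDP mix added; fluorescence polarization (620/688 nm) read before and after 90 min at 30 °C.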
The depositor's hits bear a star; ? = inconclusive; . = no result shown; ! = not confirmed by another sample; [ ] = another dose, or the depositor's remark. The call rests on the fitted dose curve; in most records, active means well fitted curve in the direction sought with a large enough effect; inconclusive means small, poorly fitted or top-dose-only effect, or another doubt; inactive means no such curve, though single readings can be large; an effect the other way counts as inactive or inconclusive. On the % scale 0 is the no-effect control and ±100 the full control effect; potency means the concentration at half of the fitted maximal effect.

SMILES	mIDH1 inhibitor	Eya2 phos inh	rTrxR1 inhibitor	TrxR1 substrate	RGS4 inhibitor
Cc1ccnc(SCc2cc(=O)c(OC(=O)c3ccc(Br)o3)co2)n1	-7%	-10%	?	-4%	-36%
O=C(/C=C/c1ccc(Br)o1)NC(c1ccccc1)c1ccccc1	7%	3%	20µM*	16%	?
CN1CCN/C1=C(/C(Cl)=C(Cl)Cl)[N+](=O)[O-]	0%	-1%	3.2µM*	8%[57.1 µM]	3%
CCOc1ccc(C(=O)NN2C(=O)C3C4C=CC(O4)C3C2=O)cc1 (stereo unspecified)	6%	-1%	20µM*	4%	-53%
CCCCn1cnc2c(Sc3c([N+](=O)[O-])ncn3C)nc(N)nc21	2%	.	2.8µM*	-6%	-7%
Cc1ccc(NC(=O)CN2C(=O)N/C(=C/c3ccc(C)o3)C2=O)cc1	8%	-5%	?	-7%	?
CC(=O)N1c2ccccc2Oc2cc3ccccc3cc21	11%	-10%	5%[57.1 µM]	5%[57.1 µM]	6%
Cc1ccc(C(=O)Oc2oc(-c3ccccc3)nc2C=Nc2ccc(N(C)C)cc2)cc1	9%	4%	?	-1%	-28%
COC(=O)[C@]1(C)N[C@H](CN(C)C(=O)Nc2ccc(F)cc2)[C@@H]2C(=O)N(C)C(=O)[C@@H]21	20%	6%	20%	6%	1%
CCS(=O)(=O)c1nc(S(=O)(=O)c2ccc(C)cc2)c(NCc2ccccn2)s1	-6%	3%	-6%	-12%	25%
COc1ccc(N(C(=O)CCl)C(C(=O)NCCc2ccccc2)c2cccs2)cc1 (stereo unspecified)	-2%	-7%	11µM*	1%	-5%
O=C1CC(Sc2nnc(-c3ccccc3O)o2)C(=O)N1c1ccccc1 (stereo unspecified)	-3%	2%	?	7%	-9%
Cc1ccc(NC(=O)CN(C)Cc2c(O)ccc3ccccc23)cc1	9%	-5%	14µM*	9%	?
COc1cccc(/C=C2\Oc3cc(OCC(=O)N4CCCC4)ccc3C2=O)c1OC	-5%	-4%	-7%	10%	-10%
O=C(Nc1ccc2nc(-c3ccco3)c(-c3ccco3)nc2c1)N1CCCCCC1	2%	9%	1.8µM*	34%	?
C=CCSc1ncnc2c1oc1nc3c(cc12)COC(C)(C)C3	5%	9%	23%[11.4 µM]	6%[11.4 µM]	-32%
CN(C)c1ccc(C=c2c3cc([N+](=O)[O-])ccc3n3c2cc(-c2ccccc2)[n+]3C)cc1	3%	.	40µM*	-19%	?
CC1C/C(=C/c2ccco2)C(=O)/C(=C/c2ccco2)C1 (stereo unspecified)	.	-4%	.	.	.
CC(=O)Nc1ccc(N(C(=O)Cc2c[nH]c3ccccc23)C(C(=O)NC2CCCCC2)c2ccco2)cc1 (stereo unspecified)	-1%	-1%	2%	-4%	-34%
Cc1cc(Cl)ccc1OCCCC(=O)Nc1ccc(S(=O)(=O)Nc2ncccn2)cc1	4%	10%	20%[57.1 µM]	-14%[57.1 µM]	-23%
COc1ccc(S(=O)(=O)Cc2ccc(C(=O)N3CCc4ccccc4C3)o2)cc1	11%	3%	50µM*	6%	-32%
Fc1ccc(CSc2nnc(-c3cccnc3)n2Cc2ccco2)cc1	8%	19%	?	18%	-8%
CC(=O)NN1C(=O)/C(=C\c2ccc(Br)o2)SC1=S	2%	11%	?	-15%	-36%
O=S(=O)(c1cccc(F)c1)N1CCN(c2ncnc3scc(-c4ccc(F)cc4)c23)CC1	10%	1%	18%	11%	13%
O=C(COc1cccnc1[N+](=O)[O-])c1ccc(Cl)s1	5%	3%	25µM*	-5%	-50%
SMILES	mIDH1 inhibitor	Eya2 phos inh	rTrxR1 inhibitor	TrxR1 substrate	RGS4 inhibitor
CC(=O)Nc1ccc(NC(=O)c2nc(S(=O)(=O)Cc3ccccc3)ncc2Cl)cc1	-11%	1%	15%	-2%	20%
CCCC(=O)NC(Nc1ccccc1F)C(Cl)(Cl)Cl (stereo unspecified)	.	10%	.	.	.
COc1ccc(N(Cc2ccccc2)C(=O)c2nc(S(C)(=O)=O)ncc2Cl)cc1	-1%	.	1µM*	7%	?
COc1cc(C(=O)CCN2CCC(c3ccccc3)C2)cc(OC)c1OC (stereo unspecified)	3%	-7%	0.5µM*	-7%	?
O=C(CCS(=O)(=O)c1ccccc1)N(CCCN1CCOCC1)c1nc2ccccc2s1	3%	4%	14µM*	-1%	-29%
CC(C)=CC(=O)N1CCC(n2nccc2NC(=O)CCc2ccccc2)CC1	7%	8%	7%	5%	-15%
COc1cc(OC)c(Nc2c3c(nc4nc(-c5cccs5)nn24)CCCC3)cc1Cl	32µM*	.	6%[57.1 µM]	0%[57.1 µM]	-43%
CCN(CC)CCN(C(=O)CCS(=O)(=O)c1ccccc1)c1nc2cc3c(cc2s1)OCO3	9%	-11%	14µM*	-1%	-6%
Cc1cc(NC(=O)/C=C/c2cccc(F)c2)n(-c2nc3ccccc3[nH]2)n1	-4%	-1%	9%	7%	4%
O=C(NNC(=O)C1COc2ccccc2O1)c1ccccc1O (stereo unspecified)	3%	8%	1%	17%	4%
O=C(CCOc1ccccc1)N(Cc1cccnc1)c1nc2ccc(F)cc2s1	-1%	.	7.1µM*	3%[57.1 µM]	?
CN(C)c1ccc(N2C(=O)CC(Sc3ccccc3C(=O)O)C2=O)cc1 (stereo unspecified)	8%	2%	79µM*	-9%	?
COc1ccc(C(=O)NCCCOC(=O)c2ccc(OC)cc2)cc1	-1%	6%	22%	4%	-12%
CC(C(Sc1ccccc1N)c1ccccc1)[N+](=O)[O-] (stereo unspecified)	11%	-1%	6.3µM*	0%	?
O=C1C2C3C=CC(O3)C2C(=O)N1CC(O)c1ccccc1 (stereo unspecified)	7%	-9%	50µM*	5%	-21%
Cc1nc2c(c(=O)c3ccccc3n2C)c(=O)n1C1CCCCCC1	4%	-9%	1%[57.1 µM]	7%[57.1 µM]	7%
O=C(O)CCc1ccc(-c2ccccc2)n1-c1cccc(C(=O)O)c1	4%	14%	45µM*	3%	-12%
Cc1cc(=O)oc2c(CN3CCCC3)c(O)ccc12	-3%	7%	18µM*	836%	14%
CC(NC1CCN(Cc2ccccc2)CC1)c1ccc(F)cc1 (stereo unspecified)	24%	-22%	6%	7%[57.1 µM]	9%
O=C(c1ccc(F)cc1)C(CN1CCOCC1)c1ccccc1 (stereo unspecified)	5%	-3%	56µM*	-10%	-40%
CS(=O)(=O)N(CC(=O)NCCSc1ccc(Cl)cc1)c1ccc2c(c1)OCO2	-2%	-10%	12%[57.1 µM]	6%[57.1 µM]	20%
COCCn1c(SCC(=O)NC2CCCC2)nc2c(c1=O)SCC2	-4%	-15%	1%	-6%	0%
